Assay outcomes from PubChem.
Beta2AR agonist: activates human beta-2 adrenergic receptor causing internalization. P07550. Am2.2-beta2AR cells, FAP receptor internalization, flow cytometry. response, % (no concentration beside the values). 340,000 compounds, 0.43% hits;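 active = response above a set limit, near 3 SD of response in nonfluorescent compounds, cut at about 42% in these data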
TLR4 MyD88 comp: blocks binding of human TLR4 to MyD88; O00206+Q99836; HeLa CL3-4 TLR4/MyD88 BLA complementation, FRET ratio; inhibition, % at 8.4 µM; 200,000 compounds, 0.18% hits; AID 861; in the data active = inhibition above about 25%;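 note: 0% = vehicle and 100% = reference inhibitor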
Target sequence (O00206 whole entry, looked up): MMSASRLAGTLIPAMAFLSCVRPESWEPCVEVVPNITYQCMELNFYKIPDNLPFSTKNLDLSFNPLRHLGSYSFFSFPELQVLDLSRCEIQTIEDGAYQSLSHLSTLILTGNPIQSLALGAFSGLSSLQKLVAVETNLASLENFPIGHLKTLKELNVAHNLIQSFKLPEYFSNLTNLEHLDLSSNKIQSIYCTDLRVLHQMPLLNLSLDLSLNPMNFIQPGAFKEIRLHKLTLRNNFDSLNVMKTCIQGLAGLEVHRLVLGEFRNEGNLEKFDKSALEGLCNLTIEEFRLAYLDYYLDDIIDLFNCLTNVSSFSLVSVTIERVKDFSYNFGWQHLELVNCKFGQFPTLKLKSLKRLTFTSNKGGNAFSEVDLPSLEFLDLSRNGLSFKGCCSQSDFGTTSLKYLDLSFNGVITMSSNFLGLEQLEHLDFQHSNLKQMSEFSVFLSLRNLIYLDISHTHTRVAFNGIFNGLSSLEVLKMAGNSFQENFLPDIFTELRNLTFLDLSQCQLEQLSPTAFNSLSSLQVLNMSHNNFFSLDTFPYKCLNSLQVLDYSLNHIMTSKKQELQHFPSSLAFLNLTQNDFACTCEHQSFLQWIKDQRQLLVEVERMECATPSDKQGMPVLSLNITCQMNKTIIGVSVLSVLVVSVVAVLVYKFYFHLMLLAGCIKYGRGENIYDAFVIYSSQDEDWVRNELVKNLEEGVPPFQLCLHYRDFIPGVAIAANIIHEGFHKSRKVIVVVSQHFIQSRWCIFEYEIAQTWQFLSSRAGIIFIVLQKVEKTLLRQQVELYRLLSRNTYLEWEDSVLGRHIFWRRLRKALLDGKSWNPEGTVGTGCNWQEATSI
Target sequence (Q99836 whole entry, looked up): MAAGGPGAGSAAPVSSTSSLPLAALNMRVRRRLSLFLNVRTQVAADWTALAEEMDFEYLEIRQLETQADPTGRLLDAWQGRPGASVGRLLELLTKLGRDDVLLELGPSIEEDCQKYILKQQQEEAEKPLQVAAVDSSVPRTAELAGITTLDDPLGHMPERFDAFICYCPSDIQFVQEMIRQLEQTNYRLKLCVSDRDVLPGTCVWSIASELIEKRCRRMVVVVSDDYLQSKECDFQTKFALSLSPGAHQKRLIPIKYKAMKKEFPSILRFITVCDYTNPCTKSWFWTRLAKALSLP
TLR9-MyD88 block: inhibitors of human TLR9-MyD88 binding; AID 504734; inhibition, % at 4.98 µM; Q9NR96+Q99836; 340,000 compounds, 0.21% hits; CHO BLA complementation TLR9-MyD88, CCF4 FRET ratio;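 active = inhibition above the mean over all tested compounds plus 3 SD, cut at about 21% in these data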;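 note: 0% = DMSO only wells and 100% = clavulanate BLA inhibitor control wells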
Exocytosis inh: lytic granule exocytosis inhibition; TALL-104 LAMP-1 surface exposure, flow cytometry; cells stimulated with thapsigargin and PMA; inhibition, % at 10 µM; 360,000 compounds, 0.66% hits; AID 651702;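 active = inhibition above about 55%, limit read from the data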
ABHD5-PLIN5 inh: blocks binding of human ABHD5 to perilipin-5; Q00G26+Q8WTS1; Split G. princeps luciferase complementation, luminescence, 4 h; AID 602281; 360,000 compounds, 0.78% hits; inhibition, % at 4 µM;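 active = inhibition above the mean inhibition across every tested compound plus 3 SD, cut at about 22% in these data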;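 note: 0% = DMSO only wells and the 100% control is not disclosed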
NOD2 RIPK2 PPI: NOD2-RIPK2 protein interaction inhibition | 360,000 compounds, 0.38% hits | CHO BLA complementation NOD2-RIPK2, CCF4 ratio | inhibition, % at 4.98 µM; in the data active = inhibition above about 21%;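 note: 0% = vehicle only and 100% = reference blocker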
An asterisk follows results filed as active; x = no result given. Sampled rows, rich in hits. Any-hit rate of the full collection: about 2%.

SMILES	Beta2AR agonist	TLR4 MyD88 comp	TLR9-MyD88 block	Exocytosis inh	ABHD5-PLIN5 inh	NOD2 RIPK2 PPI
NC(=S)N/N=C\c1c2ccccc2cc2ccccc12	10	-13	-9	65*	-3	0
COc1ccc(C2(CNC(=O)/C=C/c3ccco3)CCCC2)cc1OC	-3	4	7	-3	35*	-6
O=[N+]([O-])c1cc(S(=O)(=O)NCCN2CCOCC2)ccc1Sc1nnnn1-c1ccccc1	5	7	5	1	13	2
CCN(CC(=O)Nc1c(F)cccc1F)C(=O)CSCc1ccc(C)cc1	x	x	-7	2	2	3
CCOC(=O)C1=CCN(S(=O)(=O)c2ccccc2Cl)C1c1ccc(C)cc1 (configuration not stated)	x	x	x	-3	-3	-2
Cc1cccc(C)c1NC(=O)C(c1ccnc2ccccc12)N1CCN(C)CC1 (configuration not stated)	x	x	x	3	-2	-17
Cc1ccccc1OCC(=O)NC(=S)Nc1ccc(S(=O)(=O)NC2CCCCC2)cc1	-4	-10	1	-1	-3	-6
COC(=O)[C@@]12C[C@@H](CC(=O)NCc3cccc4ccccc34)C(=O)N(Cc3ccco3)C1=CCC(C)(C)C2	x	x	x	5	6	-7
Cc1ccc(NC(=O)c2ncn(CCCNCCCN(C)C)n2)cc1C	-3	x	8	0	-4	-1
CCCN(Cc1ccccc1)C(=S)Nc1ccc(SC(F)F)cc1	-2	-10	-7	90*	-7	-5
CCOC(=O)c1nnn2c1nc(SCC(C)=O)c1ccccc12	-5	x	x	2	-2	-18
COc1ccc(CCN2C(=O)CCC3=C2CCCC3=O)cc1OC	x	x	x	-1	-7	2
COc1ccc(S(=O)(=O)Nc2ccccn2)cc1	3	x	5	0	5	-10
CCOCCCNC(=O)/C(C#N)=C/c1ccc(Cl)c([N+](=O)[O-])c1	33	5	-1	66*	-2	6
C#CCOCCOCCOCCNc1nc(N2CCN(C(=O)[C@H](CCCCN)n3cc([C@@H](N)C(C)CC)nn3)CC2)nc(N2CCN(C(=O)[C@H](Cc3cc4ccccc4[nH]3)n3cc([C@@H](N)CC(C)C)nn3)CC2)n1 (some centres not stated)	-4	-15	6	28	24*	-3
CN(Cc1ccccc1)c1ncnc2[nH]ncc12	-5	x	-4	-9	-5	-9
Nc1sc(-c2ccccc2)cc1-c1n[nH]c(=S)n1C1CCCCC1	-6	x	x	18	-4	-3
C#CCOCCOCCOCCNc1nc(N2CCN(C(=O)CCCCCCCCCCNC(=O)[C@H]([C@@H](C)CC)n3cc(CCCCCN)nn3)CC2)nc(N2CCN(C(=O)CCCCCCCCCCNC(=O)[C@H]([C@@H](C)CC)n3cc(CCCCN=C(N)N)nn3)CC2)n1	-507	x	75*	0	59*	69*
CCOc1ccccc1N(C(=O)c1snc(C(N)=O)c1N)C(C(=O)NC1CCCC1)c1ccco1 (configuration not stated)	-6	-6	-3	-4	2	6
Cc1cccc(C)c1NC(=O)NS(=O)(=O)c1ccccc1	x	x	7	-4	-10	-1
COc1ccc(Cl)cc1N(CC(=O)NCCSc1ccccn1)S(=O)(=O)c1ccccc1	0	x	-9	69*	-3	-1
CCCCCCCCN1C(=O)[C@H](CC(=O)NCCC(C)C)C[C@@]2(C(=O)OCC)CCCC=C12	x	x	x	3	7	4
O=C(C#Cc1ccccc1)c1ccc([N+](=O)[O-])cc1	69*	3	-4	79*	6	4
COc1ccc(C(=O)/C=C/c2cn(CN3CCN(C)CC3)c3ccccc23)cc1	-3	18	12	26	-4	21*
CCN(CC(=O)Nc1ccc(OC)cc1)C(=O)CSCC(=O)Nc1ccc(C)cc1	-6	x	-7	-17	-8	-4
Cc1ccc2cc(CN(CCCN(C)C)C(=S)NCc3ccccc3)c(=O)[nH]c2c1C	33	-5	-1	38	23*	12
C(=N\NC1=Nc2cccc3cccc1c23)/c1ccccc1	-18	0	11	2	0	14
